In PubChem BioAssay AID1159580 (chemical genetic matrix, 2015):
Out of some 5,500 compounds screened, about 2,000 (36%) were called active. Roughly 18% stayed inconclusive and do not appear here. No stated cut-off is given here; in the data, active means normalized growth mostly below about 0.91 (no sharp cut-off); inconclusive means no clear call, values can overlap the other calls; inactive means mostly above about 0.92. The list shows a part of the results.

Assay: chemical genetic growth profiling, strain panel (AID 1159580);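 further: tested at 20 µM; growth read once vehicle control cultures reached saturation at 30 °C; 1 = growth at the plate median or of vehicle wells; lower values mean less growth of the strain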
Conditions: growth OD

Measured: normalized growth

COc1cc(C(=O)NCc2ccc(OCCN(C)C)cc2)cc(OC)c1OC
inactive: S. cerevisiae deletion strains, locus YJL187C, strain SWE1, hits give low values 0.99 | S. cerevisiae deletion strains, locus YJR043C, strain POL32, hits give low values 0.984 | S. cerevisiae deletion strains, locus YJR066W, strain TOR1, hits give low values 0.929 | S. cerevisiae deletion strains, locus YKL009W, strain mrt4, hits give low values 1.01 | S. cerevisiae deletion strains, locus YKL068W, hits give low values 0.978 | S. cerevisiae deletion strains, locus YKL085W, strain MDH1 (second series), hits give low values 0.975 | S. cerevisiae deletion strains, locus YKL085W, strain MDH1, hits give low values 0.975 | S. cerevisiae deletion strains, locus YKL160W, strain elf1, hits give low values 0.947 | S. cerevisiae deletion strains, locus YKL190W, strain CNB1, hits give low values 0.986 | S. cerevisiae deletion strains, locus YKR001C, strain vps1, hits give low values 0.983 | S. cerevisiae deletion strains, locus YKR026C, strain gcn3, hits give low values 0.989 | S. cerevisiae deletion strains, locus YKR091W, strain srl3, hits give low values 0.993 | S. cerevisiae deletion strains, locus YLL001W, strain dnm1, hits give low values 1 | S. cerevisiae deletion strains, locus YLL026W, hits give low values 1 | S. cerevisiae deletion strains, locus YLL041C, strain sdh2, hits give low values 1 | S. cerevisiae deletion strains, locus YLR027C, strain aat2, hits give low values 0.996 | S. cerevisiae deletion strains, locus YLR039C, strain RIC1, hits give low values 0.954 | S. cerevisiae deletion strains, locus YLR058C, strain SHM2, hits give low values 0.97 | S. cerevisiae deletion strains, locus YLR102C, strain apc9, hits give low values 0.984 | S. cerevisiae deletion strains, locus YLR113W, strain HOG1, hits give low values 0.986 | S. cerevisiae deletion strains, locus YLR221C, strain rsa3, hits give low values 1.01 | S. cerevisiae deletion strains, locus YLR258W, strain gsy2, hits give low values 0.999 | S. cerevisiae deletion strains, locus YLR262C, strain YPT6 (second series), hits give low values 1.02 | S. cerevisiae deletion strains, locus YLR262C, strain YPT6, hits give low values 0.965 | S. cerevisiae deletion strains, locus YLR268W, strain sec22, hits give low values 0.971 | S. cerevisiae deletion strains, locus YLR320W, strain mms22, hits give low values 0.978 | S. cerevisiae deletion strains, locus YLR330W, strain CHS5, hits give low values 0.999 | S. cerevisiae deletion strains, locus YLR342W, strain FKS1 (second series), hits give low values 1.07 | S. cerevisiae deletion strains, locus YLR342W, strain FKS1, hits give low values 0.991 | S. cerevisiae deletion strains, locus YLR357W, strain rsc2, hits give low values 0.959 | S. cerevisiae deletion strains, locus YLR370C, strain arc18, hits give low values 0.99 | S. cerevisiae deletion strains, locus YLR371W, strain rom2, hits give low values 0.984 | S. cerevisiae deletion strains, locus YLR384C, strain iki3, hits give low values 1 | S. cerevisiae deletion strains, locus YLR418C, strain cdc73, hits give low values 1.01 | S. cerevisiae deletion strains, locus YML016C, strain PPZ1, hits give low values 0.991 | S. cerevisiae deletion strains, locus YML032C, strain rad52, hits give low values 0.987 | S. cerevisiae deletion strains, locus YML120C, strain ndi1, hits give low values 1.01 | S. cerevisiae deletion strains, locus YML124C, strain tub3, hits give low values 0.982 | S. cerevisiae deletion strains, locus YMR058W, strain fet3, hits give low values 1.02 | S. cerevisiae deletion strains, locus YMR078C, strain ctf18, hits give low values 0.984 | S. cerevisiae deletion strains, locus YMR125W, strain sto1, hits give low values 0.961 | S. cerevisiae deletion strains, locus YMR129W, hits give low values 1.01 | S. cerevisiae deletion strains, locus YMR205C, strain PFK2, hits give low values 0.992 | S. cerevisiae deletion strains, locus YMR223W, strain ubp8, hits give low values 1.03 | S. cerevisiae deletion strains, locus YMR231W, strain pep5, hits give low values 1 | S. cerevisiae deletion strains, locus YMR307W, strain GAS1, hits give low values 1.05 | S. cerevisiae deletion strains, locus YNL067W, strain RPL9B, hits give low values 0.972 | S. cerevisiae deletion strains, locus YNL071W, strain lat1, hits give low values 0.991 | S. cerevisiae deletion strains, locus YNL183C, strain NPR1, hits give low values 0.937 | S. cerevisiae deletion strains, locus YNL209W, strain ssb2, hits give low values 0.988 | S. cerevisiae deletion strains, locus YNL233W, strain BNI4, hits give low values 0.994 | S. cerevisiae deletion strains, locus YNL248C, strain rpa49, hits give low values 0.95 | S. cerevisiae deletion strains, locus YNL250W, strain rad50, hits give low values 0.977 | S. cerevisiae deletion strains, locus YNL271C, strain bni1, hits give low values 0.976 | S. cerevisiae deletion strains, locus YNL298W, strain CLA4, hits give low values 0.997 | S. cerevisiae deletion strains, locus YNL307C, strain MCK1, hits give low values 0.98 | S. cerevisiae deletion strains, locus YNL322C, strain KRE1 (second series), hits give low values 0.983 | S. cerevisiae deletion strains, locus YNL322C, strain KRE1, hits give low values 0.984 | S. cerevisiae deletion strains, locus YNR049C, strain mso1, hits give low values 1 | S. cerevisiae deletion strains, locus YNR052C, strain pop2, hits give low values 0.988 | S. cerevisiae deletion strains, locus YOL012C, strain htz1 1.41 | S. cerevisiae deletion strains, locus YOL147C, strain pex11, hits give low values 0.991 | S. cerevisiae deletion strains, locus YOR001W, strain rrp6, hits give low values 1.01 | S. cerevisiae deletion strains, locus YOR061W, strain CKA2, hits give low values 0.962 | S. cerevisiae deletion strains, locus YOR069W, strain VPS5, hits give low values 0.997 | S. cerevisiae deletion strains, locus YOR070C, strain gyp1, hits give low values 0.997 | S. cerevisiae deletion strains, locus YOR080W, strain dia2, hits give low values 0.997 | S. cerevisiae deletion strains, locus YOR083W, strain WHI5, hits give low values 0.927 | S. cerevisiae deletion strains, locus YOR106W, strain vam3, hits give low values 0.98 | S. cerevisiae deletion strains, locus YOR136W, strain idh2, hits give low values 0.98 | S. cerevisiae deletion strains, locus YOR144C, strain elg1, hits give low values 0.993 | S. cerevisiae deletion strains, locus YOR184W, strain ser1, hits give low values 0.985 | S. cerevisiae deletion strains, locus YOR231W, strain MKK1, hits give low values 0.984 | S. cerevisiae deletion strains, locus YOR265W, strain rbl2, hits give low values 1 | S. cerevisiae deletion strains, locus YOR270C, strain vph1, hits give low values 0.973 | S. cerevisiae deletion strains, locus YOR290C, strain snf2, hits give low values 0.972 | S. cerevisiae deletion strains, locus YOR316C, strain cot1, hits give low values 0.977 | S. cerevisiae deletion strains, locus YPL051W, strain arl3, hits give low values 0.982 | S. cerevisiae deletion strains, locus YPL055C, strain LGE1, hits give low values 0.931 | S. cerevisiae deletion strains, locus YPL078C, strain atp4, hits give low values 0.965 | S. cerevisiae deletion strains, locus YPL106C, strain sse1, hits give low values 0.935 | S. cerevisiae deletion strains, locus YPL240C, strain hsp82, hits give low values 0.995 | S. cerevisiae deletion strains, locus YPL256C, strain CLN2, hits give low values 0.97 | S. cerevisiae deletion strains, locus YPR119W, strain clb2, hits give low values 0.981 | S. cerevisiae deletion strains, locus YPR141C, strain kar3, hits give low values 0.969 | S. cerevisiae deletion strains, locus YPR163C, strain tif3, hits give low values 0.988 | S. cerevisiae deletion strains, locus YPR167C, strain met16, hits give low values 0.994 | S. cerevisiae deletion strains, strain wtn01, hits give low values 1 | S. cerevisiae strains, strain wild type, hits give low values 0.979
